High-throughput results (PubChem BioAssay)
Pf growth 96h: Primary qHTS for delayed death inhibitors of the malarial parasite plastid, 96 hour incubation | P. falciparum luciferase reporter growth, 96 h | Potency, µM (doses to about 28.7 µM), inactives show top-dose activity change, negative = inhibition, most hits filed as inhibitors | hit rate 6.9% among 320,000 | AID 504834, 2011
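Two-generation exposure (96 h) targets delayed-death phenotype. Reporter parasites carrying integrated firefly luciferase, in red cells at 2% hematocrit and 0.05% parasitemia final, kept at 37 C, 5% CO2; luminescence loss indicates inhibition.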
Pf growth 48h: Primary qHTS for delayed death inhibitors of the malarial parasite plastid, 48 hour incubation. P. falciparum luciferase growth in erythrocytes, 48 h. Potency, µM (series often up to 28.7 µM), inactives show at the highest dose activity change, negative = inhibition, actives largely listed as inhibitors. hit rate 5.9% among 310,000. AID 504832, 2011
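Firefly luciferase activity from engineered P. falciparum reports growth; inhibitors lower the luminescent signal. Cultures contained 2% hematocrit erythrocytes at 0.1% final parasitemia.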
AMA1-RON2 inh: qHTS for Inhibitors of AMA1-RON; Towards Development of Antimalarial Drug Lead: Primary Screen. Potency, µM (doses to about 58.2 µM), without a hit: at the top dose activity change, negative = inhibition, actives largely listed as inhibitors. Plasmodium falciparum AMA1 (3D7) - RON2 peptide interaction. AlphaScreen AMA1-biotinylated RON2 peptide binding. hit rate 0.2% among 360,000;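 note: 0% = vehicle wells and -100% = peptide control; nearly all actives have a fitted effect of over 45% in size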
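AMA1 (3D7) with his tag at 25 nM final met compounds first, then biotinylated RON2 peptide at 25 nM; detection used donor plus acceptor beads, 10 µg/mL apiece, read by AlphaScreen after 30 min at room temperature.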
HCV inh: qHTS Assay for Inhibitors of Hepatitis C Virus (HCV); Huh7.5.1 HCVcc-Cre infection, luciferase reporter, 44 h; Potency, µM (titrated, usually from 41.8 µM), for the others: at the highest dose activity change, negative = inhibition, hits mostly inhibitors; hit rate 3.4% among 340,000
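Whole-lifecycle infectious HCVcc-Cre system; cells 1,000/well, compound then virus (~0.5 moi) added 4 h after plating, 44 h culture. Luciferase read 15 sec following 15 min substrate incubation, room temp.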
The depositor's hits bear a star; ? = inconclusive; . = no result shown; [ ] = another dose, or the depositor's remark. Only some compounds are listed: those with a hit (about 11% of all), similar ones and a draw of the others. Calls come from the whole dose curve; as a rule, active = well fitted curve in the direction sought with a large enough effect; inconclusive = small, poorly fitted or top-dose-only effect, or another doubt; inactive = no such curve, though single readings can be large; an effect the other way counts as inactive or inconclusive. Unless noted, % is set by controls: 0 for no effect and ±100 for the full control effect; potency is the fitted concentration of half-maximal effect.

SMILES	Pf growth 96h	Pf growth 48h	AMA1-RON2 inh	HCV inh
COCCn1cnnc1SCC(=O)Nc1ccc(Br)cc1F	14%	0%	-2%	-4%
Cn1c(=O)c2c(nc(NCCO)n2CCc2ccccc2)n(C)c1=O	10µM*	7%	-10%	?
Nc1ccccc1Sc1c[nH]c2ccccc12	?	6%	-15%	-24%
Cc1ccc2sc(NC(=O)CN3C(=O)c4ccccc4C3=O)nc2c1C	15%	9%	8%	24%
CC1ON=C(c2ccccn2)N(Cc2ccc3c(c2)OCO3)C1=O (stereo not given)	.	.	-5%	.
COc1ccc(C(CNC(=O)CCNS(=O)(=O)c2ccc(Br)cc2)N2CCOCC2)cc1 (stereo not given)	.	.	-7%	-3%
COc1ccc(Nc2cc(Nc3cc(OC)c(OC)c(OC)c3)ncn2)cc1	6%	?	2%	?
COc1ccc(C)cc1NC(=O)C1CCCN1C(=O)OCc1ccccc1 (stereo not given)	?	10µM*	-1%	-10%
COc1ccc(OC)c(-c2nn(-c3ccccc3)cc2C(=O)NC2(C)CCS(=O)(=O)C2)c1 (stereo not given)	.	.	-5%	.
O=C1NCCc2c1[nH]c1c(Cl)ccc(Cl)c21	-1%	32%	-3%	11µM*
O=C(/C=C/c1ccc(Cl)cc1)N1CCOCC1	11%	36%	18%	6%
COc1ccc2nc(NC(=O)C3CCN(S(=O)(=O)c4cccs4)CC3)sc2c1	.	13µM*	-8%	10µM*
O=C(NC1CC1)c1cc2cc3ccccc3nc2s1	13µM*	-21%	-3%	-9%
COc1ccccc1CC(O)CC1c2c(cc3c(c2OC)OCO3)CCN1C (stereo not given)	.	.	-2%	?
COC(=O)[C@]12CCCCC=C1N(Cc1ccccc1)C(=O)[C@H](CC(=O)N1CCC(c3ccccc3)CC1)C2	.	.	-10%	.
Cc1ccc2c(c1)C1CN(C)CCC1N2C(=O)c1cccc(S(=O)(=O)N2CC(C)CC(C)C2)c1 (stereo not given)	13µM*	?	-9%	-10%
Cc1cccc(N2CCN(S(=O)(=O)c3ccc4c(c3)NC(=O)C(C)S4)CC2)c1C (stereo not given)	?	?	-1%	0.32µM*
O=[N+]([O-])c1ncn(Cc2c(Cl)cccc2Cl)n1	?	2%	0%	?
CCN(Cc1nc2ccccc2c(=O)[nH]1)C(=O)c1cc2c(s1)CCCCC2	8%	-1%	69%	0%
O=C(c1nc2n(n1)C(c1ccc(Cl)cc1)C=C(c1ccccc1)N2)N1CCOCC1 (stereo not given)	4%	4.1µM*	29%	-14%
COc1ccc(OC)c(NC(=O)C2CCCN2C(=O)OCc2ccccc2)c1 (stereo not given)	15%	13µM*	-9%	?
C/C(=N\O)c1ccc(Cl)c(Cl)c1	26%	8%	3%	7%
COc1ccc(Nc2nc(N3CCCC3)c3ccccc3n2)cc1	222%	3.3µM*	?	10µM*
CN(C)/C=C/C(=O)c1ccc2noc(-c3cccc(F)c3)c2c1	?	-11%	0%	?
CC1(C)Cc2cccc(Oc3ccc(S(=O)(=O)N4CCCCC4)cn3)c2O1	?	13µM*	0%	-17%
CCOC(=O)C1CCN(C(=O)CN(c2cc(OC)ccc2OC)S(=O)(=O)c2ccccc2)CC1	?	13µM*	-8%	9%
CCn1ccnc1CN1CCCC(C(=O)c2cccc(C(F)(F)F)c2)C1 (stereo not given)	13%	9.3µM*	38%	-28%
CCCCOCCCNC(=O)C[C@@H]1C[C@@]2(C(=O)OC)CCCCC=C2N(Cc2cccc3ccccc23)C1=O	.	.	-8%	.
Cc1cccc2cc(CN(Cc3nnnn3Cc3ccco3)C3CCCC3)c3nnnn3c12	-13%	?	-1%	?
